Where “and” joins values, the source holds several entries; their conditions need not be identical. Equal values may be shown once. The whole screen tested about 290,000 compounds, of which about 27,000 (9.3%) were called active. The sample holds actives, similar compounds and a random draw of the others, so the mix is not that of the screen. Unmarked numbers belong to inactive results. Rule as the data show it: active = inhibition mostly above about 28% (no sharp cut-off); inactive = mostly below about 43%.

This assay in a line: A qHTS for Small Molecule Inhibitors of Shiga Toxin. Also: 0% is about no effect. The following applies: Vero cells, Shiga toxin protein synthesis inhibition reporter; at 38.7 µM, stronger effect = higher value. A general note: Quantitative high-throughput screening tests each substance at several concentrations.
As usually defined, the inhibition is the drop in the measured response relative to a control, in per cent. `COc1ccc(CCNC(=O)c2cnc(Cl)c(Cl)c2)cc1`: the inhibition was -1.83%. On to `Cc1ccc(C)c(N2CCN(C(=O)CCCCCn3c(=S)[nH]c4ccc(N5CCOCC5)cc4c3=O)CC2)c1`, for which the inhibition was 1.81%.

For `O=C(NCc1ccco1)c1nn2cccnc2c1Cl`, the inhibition was 18.5%. Then `Cc1ccc(-n2ncc3c2CCCC3NC(=O)c2cnccn2)cc1C` (configuration not stated), with 5.12%; and `COc1ccc(NC(=O)CS(=O)(=O)c2ccccc2)cc1`, with 28.2% (active); and `CC1(C)Cc2c(sc(NC(=O)C(=O)NCC3CCCO3)c2C(=O)O)CO1` (configuration not stated), with -2.38%. As for `O=C(CC1C(=O)NCCN1Cc1ccc(-c2ccccc2)cc1)NCC1CCOCC1` (configuration not stated), the inhibition is -14.6%. Then `Cc1nn(CC(=O)NC2CCCCC2)c(=O)c2cccn12`, with 1.03%; and `CC(=O)c1ccc(N2Cc3ccccc3C2)cc1`, with 79.3% (active); and `CC1CCC(NS(=O)(=O)c2ccc3c(c2)CC(=O)N3)CC1` (configuration not stated), with -4.99%.

For `Cc1cc(/C=N/Nc2ccc([N+](=O)[O-])cn2)c(C)n1-c1cccc(C(=O)O)c1`, the inhibition was 81.9% (active).

On to `CCOC(=O)N1CCN(C(=O)C(C)NC(=O)c2ccco2)CC1` (configuration not stated), for which the inhibition is -4.62%. Then `Cc1ccccc1N(C(=O)CNC(=O)c1cccs1)C(C(=O)NC1CCCC1)c1ccncc1` (configuration not stated), with 10.5%; and `Cc1cccc(NC(=O)c2sc(-c3ccccc3)nc2-c2ccc([N+](=O)[O-])cc2)c1`, with -1.42%.

In the case of `Cc1cc(C)c(C#N)c(Nc2cccc(Br)c2)n1`, the inhibition was -8.95%.

Consider `c1ccc(-c2nnc(SCc3nc4ccccc4[nH]3)o2)cc1`, for which the inhibition was 36.1%. On to `CC(=O)Cn1ncc(N2CCOCC2)c(Br)c1=O`, for which the inhibition was -5.02%. For `CC(Oc1cccc(NC(=O)c2cccs2)c1)C(=O)c1ccccc1` (configuration not stated), the inhibition was 36.4%. Consider `CC(Cc1cccs1)NCc1ccc(Cl)cc1` (configuration not stated), for which the inhibition was -11.1%. Turning to `Cc1ccc(C2CC(c3cccc(NS(C)(=O)=O)c3)=NN2S(C)(=O)=O)cc1` (configuration not stated), the inhibition was 77.9% (active). Take `Cc1cccc(S(=O)(=O)CC(=O)Nc2nc(-c3ccccc3)cs2)c1`: the inhibition is -3.62%.

With `CC(C)(C)C(=O)Nc1ccc(-c2cn3cccnc3n2)cc1`, the inhibition is 32.2%. Consider `Cc1ccc(/C=C2\CCn3c2nc2cc(C(=O)O)ccc2c3=O)c(C)c1`, for which the inhibition was -4.26%. In the case of `Cc1cccc(N(C(=O)Cc2cccs2)C(C(=O)NCc2ccco2)c2ccncc2)c1` (configuration not stated), the inhibition was 2.84%.

Turning to `O=C(Nc1ccc(S(=O)(=O)Nc2ccccn2)cc1)c1ccccc1`, the inhibition was -16.3%.

For `COc1ccc(CNC(=O)c2ccc(Br)s2)cc1OC`, the inhibition was 31.8%.

As to `CCOCCCNC(=O)C1(O)c2cc(Br)ccc2NC(=O)N1c1ccc(C)c(C)c1` (configuration not stated), the inhibition was -7.51%. As to `CCn1c(CNC(=O)c2cc(OC)c(OC)c(OC)c2)cc2cc(C)ccc21`, the inhibition was 2.16%.

Regarding `C[C@@H]1CC[C@@]2(OC1)O[C@H]1C[C@H]3[C@@H]4CC=C5C[C@@H](O)[C@H](O)C[C@]5(C)C4CC[C@]3(C)[C@H]1[C@@H]2C` (some centres not stated), the inhibition was -6.76%. With `COc1ccccc1-c1nnc(SCC(=O)Nc2ccccc2)o1` the figure was 22.9%. As to `COc1ccc2nc(NC(=O)NC3CCCCC3)sc2c1`, the inhibition was 96.4% (active).

Take `N/C(=N\OC(=O)Cc1ccccc1[N+](=O)[O-])c1ccc(Br)cc1`: the inhibition is 49%. `CC1CC(C)CN(S(=O)(=O)c2cccc3nonc23)C1` (configuration not stated): the inhibition is -8.46%. For the compound `CC(=NC1CCN(Cc2ccccc2)CC1)c1c(O)[nH]c(=O)[nH]c1=O`, the inhibition was 21%. On to `NNC(=O)COc1ccc(C2SCCS2)cc1`, for which the inhibition was 20.4%.

For `COc1ccc(OC)c(/C=C/C(=O)OCC(=O)Nc2ccc3c(c2)OCCO3)c1`, the inhibition is -11%.

In the case of `CCOc1ccc(NC(=O)CN2CCN(CC(=O)Nc3ccc(OC)cc3)CC2)cc1`, the inhibition is -3.78%. Then `Cn1c(SCC(=O)N2CCCC2)nnc1-c1cccs1`, with 19.8%; and `Nc1c(NCCc2ccccc2)c2ccccc2oc1=O`, with 60.3% (active). Take `CCOC(=O)c1ccc2[nH]c3c(c2c1)CCCC3NC=O` (configuration not stated): the inhibition is 90.9%.

`Cc1ccc(C(=O)Nc2nnc(-c3ccncc3)s2)o1`: the inhibition was -10.6%. On to `CCCN1CCN(C(=O)CCCNC(=O)c2ccc(Cl)cc2)CC1`, for which the inhibition is -8.41%.

For `CCOc1ccc(C(=O)Nc2ccc(S(=O)(=O)Nc3cc(C)on3)cc2)cc1`, the inhibition was -6.4%. Regarding `N#CC1=C(N)N(c2ccccc2)C2=C(C(=O)CCC2)C1c1ccccc1` (configuration not stated), the inhibition was 20.9%. On to `Oc1ccccc1C1=NN(c2ccccc2)C(c2ccccc2)C1` (configuration not stated), for which the inhibition is 55.6% (active). For `COc1cccc(Cn2cc(/C=N/NC(=O)c3cc(O)cc(O)c3)c3ccccc32)c1`, the inhibition was -3.1%. Turning to `CCOC(=O)N1CCN(Cc2nnc(-c3ccccc3Cl)o2)CC1`, the inhibition was -5.19%.

For `CCCC(=O)Nc1nc2ccc(NC(=O)c3cccnc3)cc2s1`, the inhibition was 89.7%. `O=[N+]([O-])c1ccc(N(CCO)Cc2ccccc2)c([N+](=O)[O-])c1`: the inhibition was 6.65%. With `O=C(Cc1coc2ccc3ccccc3c12)NCc1cccs1` the figure was 1.44%. On to `Cc1cccc(CNS(=O)(=O)c2ccc(-c3cnc(C4CC4)o3)cc2)c1`, for which the inhibition is 13.9%. Consider `FC(F)(F)Oc1ccc(-c2cn3cccnc3n2)cc1`, for which the inhibition was 54.1% (active). As to `C=CCNC(=O)/C=C/c1ccc(C(C)C)cc1`, the inhibition was 96.1% (active). For `COc1ccc(C2NC(=O)N(C)C(C)=C2[N+](=O)[O-])cc1` (configuration not stated), the inhibition was -11.1%. Take `Cc1c(Cl)c([N+](=O)[O-])nn1CC(=O)NCCCN1CCOCC1`: the inhibition was -6.5%. On to `COc1ccc(N2CCN(C(=O)c3cccs3)CC2)cc1`, for which the inhibition was 41.6%. Consider `O=C(O)CCC(=O)N(Cc1ccccc1)Cc1ccccc1`, for which the inhibition is -10.9%. On to `Cc1cc(-c2csc(N)n2)c(C)n1-c1ccccc1`, for which the inhibition is 34.4%. Consider `CC(C)(C)SCCSC1=CC(=O)CC(c2ccccc2)C1` (configuration not stated), for which the inhibition is 75.7% (active). Take `CCOc1cc(/C=C2/C(=N)N3OC(C)=CC3=NC2=O)ccc1OC`: the inhibition was -19.9%. For `Clc1ccc(CN2CCCCCC2)cc1Cl`, the inhibition is -3.6%. For the compound `Cc1ccc(N(CC(=O)NCC2CCCO2)C(=O)CNS(=O)(=O)c2ccc(Cl)cc2)cc1` (configuration not stated), the inhibition was -7.51%. `COc1ccc(Br)cc1C(=O)NC(=S)Nc1cc(-c2nc3ccccc3[nH]2)ccc1C`: the inhibition is 0% (active). For `Cc1cc(S(=O)(=O)NCc2ccccn2)c(Cl)cc1Cl`, the inhibition is -4.73%. As to `C=CCn1c(=O)c(C(=O)Nc2ncccc2O)c(O)c2ccccc21`, the inhibition is 4.1%. Then `c1csc(-c2nnc(COc3ncnc4sccc34)o2)c1`, with 13.6%. With `Cc1c(CNCCc2ccccc2)c(C(=O)O)c(C)n1-c1ccccc1`, the inhibition was -0.721%. As for `COc1ccccc1CSc1nc2ccccc2[nH]1`, the inhibition was 71.9% (active). For the compound `COc1cc(/C=C(/NC(=O)c2ccccc2)C(=O)Nc2cccc(O)c2)c([N+](=O)[O-])cc1OC`, the inhibition is -3.28%. With `Nc1cccc(-c2cc(-c3ccccc3)nc(-c3cccc(N)c3)n2)c1`, the inhibition is -3.83%.

Turning to `CN(C)c1ccc(-n2cccc2/C=C2/SC(=Nc3ccc(F)cc3)NC2=O)cc1`, the inhibition is -12.2%. Regarding `Cc1cc(C)nc(NC(=O)Nc2ccccc2C(F)(F)F)n1`, the inhibition was 59.8% (active). For the compound `COCCn1c(SCC(=O)N2CCCCCC2)nc2c(c1=O)SCC2`, the inhibition was -16.9%.

As for `CC(=O)c1sc(NC(=O)C2=NN(c3ccccc3)C(=O)CC2)nc1C`, the inhibition is 21.6%. As for `O=C(COC(=O)c1ccc(N2CCCC2=O)cc1)c1ccc(OC(F)F)cc1`, the inhibition is -2.32%. As for `OCCC(O)CO` (configuration not stated), the inhibition is -8.78% and 20.3% and 19.5%. `Cc1cc(C)cc(OCC(=O)NNC(=O)c2cc3ccccc3oc2=O)c1`: the inhibition was 38.5%.

As to `CC(C)(C)C1CCc2c(sc3nc(SCC(N)=O)nc(N)c23)C1` (configuration not stated), the inhibition was 42.9% (active). As to `Cc1cccc(C(=O)N2CCc3c([nH]c4ccccc34)C2CC(C)C)n1` (configuration not stated), the inhibition was 52.7% (active). In the case of `O=C(NCc1ccccc1Cl)C1CCN(S(=O)(=O)c2cccc3nonc23)CC1`, the inhibition was 9.83%. As for `Cc1ccc(SCC(=O)Nc2ccc3c(c2)OCCO3)cc1`, the inhibition was 77.1% (active). Take `O=C(Nc1ccc(C(=O)NCc2ccccc2Cl)cc1)C1=CSCCO1`: the inhibition was 47.1% (active). In the case of `CCOC(=O)C1(Cc2cccc(OC)c2)CCN(C(C)COC)CC1` (configuration not stated), the inhibition was -0.932%.

As to `COc1cccc(NC(=O)N2C3CCCC2CC(NC(C)=O)C3)c1` (configuration not stated), the inhibition is -2.41%.

In the case of `Cc1cc(C)cc(NC(=O)C2CCCN2S(=O)(=O)c2cccc3cccnc23)c1` (configuration not stated), the inhibition is -0.303%.

`COc1ccc(N(CC(=O)NCCSCc2cccc(Cl)c2)S(C)(=O)=O)cc1`: the inhibition was -2.69%. Consider `COC(=O)[C@@H](NC(=O)Nc1cc(Cl)ccc1C)C(C)C`, for which the inhibition is 8.66%. For `O=C(NNS(=O)(=O)c1ccc([N+](=O)[O-])cc1)C1CCCCC1`, the inhibition was -11%.

For the compound `COc1cccc(NC(=O)CS(=O)(=O)c2cn(CC(=O)N3CCOCC3)c3ccccc23)c1`, the inhibition is -10.3%. With `COc1cc(C(C(=O)NC2CCCC2)N(Cc2ccccc2)C(=O)c2snc(C(N)=O)c2N)ccc1O` (configuration not stated) the figure was -1.22%. With `Cc1cccc(C)c1NC(=O)CSc1nc2c([nH]1)c(=O)n(C)c(=O)n2C` the figure was -8.9%; with `O=C(Nc1ccc([N+](=O)[O-])cc1)OCCc1ccccn1`, 44%. With `Cc1cccc(C(=O)NCCCN(C)CCCNC(=O)c2cccc(C)c2)c1` the figure was -6.03%; with `S=C(NCCC1=CCCCC1)Nc1ccccc1`, 72.2% (active). `Cc1sc2nc(SCC(N)=O)n(C)c(=O)c2c1C`: the inhibition is 8.03%. Consider `CCc1cccc(C)c1NS(=O)(=O)c1c(C)nc2sccn2c1=O`, for which the inhibition was -3.6%. Turning to `O=C(NC1Cc2ccccc2C1)c1cc(COc2cccc(C(F)(F)F)c2)on1`, the inhibition is -0.154%.
